From PubChem
pAkt inh – blocks phosphorylation of Akt | activity change, % for hits at 50 µM | Neuro2A IGF-stimulated pAkt S473 HTRF, 20 min; hits give low values | 360,000 tested, 0.32% active; in the data active = activity change below about -80%; inconclusive = mostly about -51% to -80%
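Single-point screen (50 µM final compound) in Neuro2A cells stimulated 20 min with 6 nM IGF at 37 deg C. After lysis, Ser473-phosphorylated Akt read by HTRF (ex 330 nm, em 615/665 nm) as the 665/615 ratio.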
KCNH2 WT inh – inhibitors of human wildtype KCNH2 potassium channel | Q12809 | U2OS, BacMam KCNH2, thallium flux FluxOr; hits give low values | activity change, % at 1.84 µM | 340,000 tested, 0.37% active | AID 720551;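 active = maximum activity change below -70%; inconclusive = maximum activity change between -70% and -50%; inactive = maximum activity change above -50%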
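U2OS cells transduced with wild-type KCNH2 virus are loaded with FluxOr dye for 45 min, and thallium flux is measured in kinetic reads before and after stimulation buffer. Rate constants are normalized to DMSO controls.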
gsp antagonist – gsp mutant antagonism. 340,000 tested, 0.4% active. Potency, µM (series often up to 76.9 µM), hits mostly inhibitors. gsp-mutant cells, cAMP HTRF, 30 min. AID 624288; calls by dose curve; cell line not stated here;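 note: intracellular cAMP measured with PDE inhibitor Ro 20-1724 present during compound exposure; nearly all actives have a fitted effect of over 65% in size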
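Measurement of cellular cAMP by homogeneous time-resolved fluorescence following a 30 min compound exposure at 37C. The PDE inhibitor […] was present throughout; the assay buffer was DPBS with 0.05% BSA and 0.005% Tween 20.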
gsp ag – agonists of gsp mutant (McCune-Albright syndrome); gsp mutant cells, cAMP HTRF, 30 min; Potency, µM (doses to about 76.9 µM), most hits filed as activators; 340,000 tested, 0.13% active; active = well fitted activation curve with a large enough effect; inconclusive = small, poorly fitted or top-dose-only effect, or another doubt; inactive = no such curve, though single readings can be large or run the other way; cell line not stated here;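 note: phosphodiesterase inhibitor Ro 20-1724 added with compounds to block cAMP breakdown; nearly all actives have a fitted effect of over 60% in size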
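Cells stably selected in G418 were plated at 2000/well, grown 16-24 hr, then given compounds in DMSO with the PDE inhibitor […] (300 uM solution added) for 30 min at 37C; cAMP was read by HTRF.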
KCNH2 3.1 inh – inhibitors of human KCNH2 3.1 potassium channel isoform; U2OS KCNH2 3.1, thallium flux FluxOr; hits give low values; activity change, % (tested at about 1.8 µM); 340,000 tested, 0.95% active; AID 720553;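 active = maximum activity change below -70%; inconclusive = maximum activity change from -70% to -50%; inactive = maximum activity change above -50%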;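 note: thallium influx rate constant from kinetic fluorescence after stimulation buffer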
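Measured as rate of thallium-driven FluxOr signal in transduced U2OS cells carrying the 3.1 channel, read kinetically for 2 min upon stimulation; values are rate constants scaled to DMSO control wells.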
GRP78 ERSR act – ER stress response induction in glioma; Potency, µM, usual class: activators; 420,000 tested, 0.02% active; U87-MG GRP78 promoter luciferase reporter, 16 h; AID 602332; active = well fitted activation curve with a large enough effect; inconclusive = small, poorly fitted or top-dose-only effect; inactive = no such curve, though single readings can be large or run the other way; note: series mostly up to about 76 µM; nearly all actives have a fitted effect of over 35% in size
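Stably transfected U87-MG glioma cells carrying a GRP78-based luciferase sensor; 16 h compound incubation. Luminescence end-point read 10 min after Bright-Glo addition at room temperature.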
A number is an active result; n = inactive; u = inconclusive; x = no result given; [ ] = remark or other dose. The list is not random: actives were taken first. Their share in the collection is about 1.6%.

SMILES	pAkt inh	KCNH2 WT inh	gsp antagonist	gsp ag	KCNH2 3.1 inh	GRP78 ERSR act
Cc1c(C(=O)N2CC3CCC2C3)sc2ncnc(NCCc3ccccn3)c12 (stereo not given)	x	x	x	x	x	n
CN1CCN(c2ccc(NC(=O)c3sc4ccccc4c3Cl)cc2)CC1	n	n	n	n[15.4 µM]	-74.4	n
Cc1ccc(NC2=C(Cl)C(=O)OC2NC(=O)c2ccccc2)cc1 (stereo not given)	n	n	n	n	n	n
CCOC(=O)C1(Cc2cccc(OC)c2)CCN(Cc2cccn2-c2ccccn2)CC1	n	n	n	n[15.4 µM]	n	n
O=C(Nc1ccc(N2CCN(C(=O)c3ccc(Cl)cc3)CC2)cc1)c1cc2ccccc2o1	n	-117	n	u	-111	n
Cc1noc(C)c1CSCC(=O)Nc1nc(-c2ccc(F)c(F)c2)cs1	n	n	35µM	n[15.4 µM]	n	n
c1ccc2c(c1)OCCOCCOc1ccccc1OCCOCCO2	n	n	n	u	-79	n
Cc1ccc(-n2c3nc(=O)[nH]c(=O)c-3cc3c(C)nn(-c4ccccc4)c32)c(C)c1	n	-151.3	50.1µM	n[15.4 µM]	-148.8	n
CC(=O)NS(=O)(=O)c1ccc(N=c2ssc3c2-c2cc(C)c(C)cc2NC3(C)C)cc1	n	n	14µM	n[15.4 µM]	n	n
COc1ccccc1C1CN(Cc2cccc(OCCO)c2)Cc2ccccc2O1 (stereo not given)	x	x	x	x	x	n
Cc1cc(NC(=O)CSc2ncccn2)no1	n	n	n	n	n	n
COCCCNc1ncnc2sc(C(=O)N3CCOCC3)c(C)c12	x	x	x	x	x	n
CCCCCn1c(=S)[nH]c2ncccc2c1=O	n	n	n	n[15.4 µM]	n	n
O=C(OCc1cc(=O)n2cc(Br)ccc2n1)C1COc2ccccc2O1 (stereo not given)	n	n	n	10µM	n	n
OCCNc1nc(Nc2ccccc2)nc2ccccc12	n	n	n	n	n	32µM
O=C(COc1ccccc1C(=O)Nc1cccc([N+](=O)[O-])c1)Nc1ccc(Br)cc1	x	x	x	x	x	n
CO[C@]1(NC(=O)Cc2cccs2)C(=O)N2C(C(=O)O)=CC(COC(N)=O)S[C@H]21 (stereo not given in full)	x	x	x	x	x	n
N#C/C(=C\c1ccc(-c2ccccc2[N+](=O)[O-])o1)C(=O)N1CCOCC1	n	n	n	n	-79	n
O=C(COC(=O)C1CC2CCCC(C1)C2=O)Nc1ccc(F)c(Cl)c1 (stereo not given)	n	n	n	n	n	n
CC(Oc1cccc(Br)c1)C(=O)NNC(=O)CCS(=O)(=O)c1ccccc1 (stereo not given)	n	n	n	n	-102.1	n
COC(=O)c1cccc(Nc2cc(C)nc(-c3ccccc3O)n2)c1	n	n	u	n	n	n
Cn1cc(C(=O)Nc2cccc(F)c2)cn1	-122%	n	n	n	n	n
COc1ccc(N(C)S(=O)(=O)c2ccc3c(c2)CCN3C(=O)C2CC2)c(OC)c1	n	n	28.2µM	n	n	n
COc1ccc(CC2(CO)CCN(Cc3cnn(-c4ccccc4)c3)CC2)cc1	n	n	n	n[15.4 µM]	-89.2	n
CC(C)CO/N=C1/C[C@@H](O)[C@@H](O)[C@@H]2[C@@H]3C(=O)N(Cc4ccc5c(c4)OCO5)C(=O)[C@H]3CC[C@@H]12	x	x	x	x	x	n
SMILES	pAkt inh	KCNH2 WT inh	gsp antagonist	gsp ag	KCNH2 3.1 inh	GRP78 ERSR act
COc1ccccc1C(=O)N[C@@H]1c2ccccc2C2(CCN(Cc3cccnc3)CC2)[C@H]1O	x	x	x	x	x	n
CC(=O)O[C@]1(C(=O)CO)[C@@H](C)C[C@H]2[C@@H]3CCC4=CC(=O)C=C[C@]4(C)[C@@]3(F)[C@@H](O)C[C@]21C	x	x	x	x	x	n
CCOc1ccc2[nH]c(C)c(CN3CCN(CC)CC3)c(=O)c2c1	-122%	n	n	u	n	n
O=c1[nH]c(=O)n(Cc2ccco2)c2c1C(C(F)(F)F)(C(F)(F)F)N=C(CCc1ccccc1)N2	n	n	n	u	-108	n
CCOc1ccc(/C(O)=C2/C(=O)C(=O)N(c3ccccn3)C2c2ccc(C)cc2)c(C)c1 (stereo not given)	n	n	n	40µM	n	n
CC(C)(C)c1ccc(C(=O)C[n+]2cc(Br)cc(Br)c2)cc1	x	x	x	x	x	n
CC1CCN(S(=O)(=O)c2ccc(Cl)cc2)CC1	n	n	50µM	n	n	n
CCSC1=N/C(=C\c2ccc3c(c2)OCO3)C(=O)S1	n	n	n	n	n	n
COc1cccc(OC)c1OCCCCCCN1CCN(C)CC1	n	n	n	n	n	n
Cc1c(F)cccc1Cn1cnc2c(cnn2C(C)(C)C)c1=O	x	x	x	x	x	n
CC(=O)Nc1ccc(NC(=O)c2c([N+](=O)[O-])c(C(C)(C)C)nn2C)cc1	n	n	n	n[15.4 µM]	n	n
COCc1c(C(=O)N2CCC(N(C)C)C2)cnn1-c1ncc2c(n1)-c1ccccc1CCC2 (stereo not given)	x	x	x	x	x	n
CCOC(=O)C1CCCN(Cc2nc(N)nc(Nc3ccccc3)n2)C1 (stereo not given)	-96%	n	n	n	n	n
CC(C)(C)n1nnnc1CN1CCSCC1	n	n	n	n	n	n
COc1ccc(C(=O)NCCCC2CCCC2)cc1OC1CCN(C(C)C)CC1	n	n	x	n	-93.8	n
COc1ccc(CNC(=O)c2cc(-c3ccc(OC)c(OC)c3)on2)cc1	n	n	n	n	n	n
O=C(Nc1ccc(N2CCN(C(=O)c3cccs3)CC2)cc1)c1ccc(Br)o1	n	n	u	n	n	n
CCn1c2ccccc2c2cc(CN3CCOc4ccc(C(O)c5cccnc5)cc4C3)ccc21 (stereo not given)	x	x	x	x	x	n
O=C(CN1CCN(Cc2ccccc2)CC1)Nc1ccccc1-c1ccccc1	n	-74.3	n	n	n	n
COc1ccc(N2C(=O)[C@@H]3C[C@H]2CN3Cc2cccn2-c2ccc(Cl)cn2)c(C)c1	x	x	x	x	x	n
CCOC(=O)/C(C#N)=C/Nc1ccccc1OC	-98%	n	n	n	n	n
O=C(CCN1CCN(C/C=C/c2ccccc2)CC1)Nc1ccccc1	n	n	n	n	-80	n
CCc1cc2c3c(c(=O)oc2cc1OCC(=O)OC)CCCC3	n	n	u	n	-100	n
O=C1CCc2cc(S(=O)(=O)NC(C(=O)N3CCN(c4ccccn4)CC3)c3ccccc3)ccc2N1 (stereo not given)	n	-117.2	n	n	n	n
Cc1ccccc1NC(=O)CCN1CCN(C/C=C/c2ccccc2)CC1	n	n	n	u	-85	n
COc1ccc(CN2CCCC(n3cc(C(=O)N4CCCCC4)nn3)C2)c(OC)c1C (stereo not given)	x	x	x	x	x	n
CO[C@H]1C[C@@H]2CC[C@@H](C)[C@@](O)(O2)C(=O)C(=O)N2CCCC[C@H]2C(=O)O[C@H](C(C)C[C@H]2CC[C@@H](O)[C@H](OC)C2)CC(=O)[C@H](C)/C=C(\C)[C@@H](O)[C@@H](OC)C(=O)[C@H](C)C[C@H](C)/C=C/C=C/C=C/1C (stereo not given in full)	x	x	x	x	x	n
COc1ccc(CN2C(=O)c3cccnc3C2=O)cc1S(=O)(=O)N1CCCC(C)C1 (stereo not given)	n	n	n	7.9µM	n	n
